About 83,000 compounds went through this panel and 20% of them were active in at least one assay; those are over-represented in the sample as a whole.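 Single-dose data. Exposure time 48 hours. Values below 10 considered active.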 A number with no mark means an inactive call. Active and inactive are the calls of the source.
Tests used:
Test in all cases: NCI-60 one-dose screen, 48 h (100 = growth as untreated, 0 = no growth, -100 = all killed)
Conditions in all cases: 10 µM unless noted
SK-MEL-2 melanoma = tested on: SK-MEL-2 melanoma
EKVX NSCLC = tested on: EKVX NSCLC
SN12C renal = tested on: SN12C renal
UO-31 renal = tested on: UO-31 renal
ACHN renal = tested on: ACHN renal
A498 renal = tested on: A498 renal
CCRF-CEM leukemia = tested on: CCRF-CEM leukemia
MOLT-4 leukemia = tested on: MOLT-4 leukemia
SR leukemia = tested on: SR leukemia
RPMI-8226 leukemia = tested on: RPMI-8226 leukemia
OVCAR-8 ovarian = tested on: OVCAR-8 ovarian
OVCAR-5 ovarian = tested on: OVCAR-5 ovarian
OVCAR-4 ovarian = tested on: OVCAR-4 ovarian
SK-OV-3 ovarian = tested on: SK-OV-3 ovarian
IGROV1 ovarian = tested on: IGROV1 ovarian
OVCAR-3 ovarian = tested on: OVCAR-3 ovarian
HS 578T breast = tested on: HS 578T breast
NCI/ADR-RES ovarian = tested on: NCI/ADR-RES ovarian

Row | Structure (SMILES) | growth (SK-MEL-2 melanoma) | growth (EKVX NSCLC) | growth (SN12C renal) | growth (UO-31 renal) | growth (ACHN renal) | growth (A498 renal) | growth (CCRF-CEM leukemia) | growth (MOLT-4 leukemia) | growth (SR leukemia) | growth (RPMI-8226 leukemia) | growth (OVCAR-8 ovarian) | growth (OVCAR-5 ovarian) | growth (OVCAR-4 ovarian) | growth (SK-OV-3 ovarian) | growth (IGROV1 ovarian) | growth (OVCAR-3 ovarian) | growth (HS 578T breast) | growth (NCI/ADR-RES ovarian)
1 | COc1cc2ncn3c(=O)c4c5c(sc4nc3c2cc1OC)CCCCC5 | 113% | 87.9% | 105% | 92.5% | 94% | 90.9% | 103% | 106% | 97.9% | 103% | 102% | 98.6% | 101% | 99.6% | 79.3% | 98.4% | 99.7% | 92.4%
2 | COc1ccc(-c2nn(-c3cccc(Cl)c3)cc2-c2cc(-c3ccc(Br)cc3)[nH]c(=O)c2C#N)cc1 | 122% | 88.4% | 67.9% | 87.3% | 91.8% | 102% | 75.4% | 76% | 35.6% | 75% | 77.9% | 105% | -34% (active) | 89.1% | 92.9% | 68% | 33% | 65%
3 | NS(=O)(=O)c1ccc(CCN2C(=O)/C(=C\c3ccc(Cl)cc3)C=C2c2ccc(Oc3ccccc3)cc2)cc1 | 73% | 60.1% | 78.2% | 65.8% | 72.3% | 80.8% | 81.4% | 48.2% | 45.9% | 60.4% | 71.4% | 76.7% | 87.5% | 93% | 78.8% | 81.3% | 98.8% | 78.3%
4 | O=C(Nc1ccc(-n2ccc3c(NC(=O)c4ccccc4)nccc32)cc1)c1cccc(C(F)(F)F)c1 | 46.1% | 52.7% | 39.8% | 23.7% | 33.4% | 39% | 22.1% | 18.6% | -2.23% (active) | 6.14% (active) | 30.4% | 52.5% | 108% | 36.2% |  | 20.9% |  | 19.8%
5 | O=C(Nc1ccc(-n2ccc3c(NC(=O)c4ccccc4)ncnc32)cc1)Nc1ccc(Cl)c(C(F)(F)F)c1 | -22.3% (active) | 8.35% (active) | 16.4% | 23.5% | 4.23% (active) | 18.3% | -14.5% (active) | 1.2% (active) | 6.03% (active) | -38% (active) | -25.3% (active) | 17.8% | -42.8% (active) | 79.2% | -3.16% (active) | -86.6% (active) |  | 16%
6 | O=C(Nc1ccc(-n2cc(-c3ccncc3)c(-c3ccc(O)c(Cl)c3)n2)cc1)c1ccc(Cl)c(Cl)c1 | 20.2% | 47.7% | 58.3% | 23% | 20.6% | 79.6% | 16.5% | 32.3% | 18.6% | -27.7% (active) | 25.7% | 71.2% | 78.9% | 66.6% | 61.5% | 25.7% |  | 24.9%
7 | Nc1ncc(-c2ccc3ncnc(Nc4cncc(Cl)c4)c3c2)cn1 | 66.4% | 33% | 69.8% | 41.9% | 41.6% | 0.263% (active) | 84.5% | 77.8% | 73.8% | 50.1% | 76.8% | 52% | 66.8% | 46.5% | 7.85% (active) | 59.9% | 61.6% | 82.2%
8 | Cc1ccc[n+](CC(=O)c2cccc3ccccc23)c1 | 106% | 95.9% | 102% | 89.5% | 103% | 90% | 101% | 98% | 112% | 101% | 114% | 98.6% | 103% | 96.9% |  | 98.6% | 106% | 108%
9 | CSc1ccc(C(=O)C[n+]2cccc(C)c2)cc1 | 110% | 100% | 99.9% | 97.4% | 112% | 86.7% | 99.8% | 97% | 106% | 98.2% | 106% | 104% | 113% | 102% | 106% | 104% | 98.4% | 104%
10 | c1ccc(-c2nc3sc(C(c4ccccc4)c4ccccc4)nn3c2-c2ccccc2)cc1 | 81.3% | 89.8% | 93.8% | 90.8% | 97.5% | 87.6% | 100% | 107% | 80.6% | 108% | 104% | 103% | 103% | 94.7% | 86.4% | 100% | 106% | 95.3%
11 | COc1ccc(CNc2nc3ccccc3c3c(=O)c4ccccc4sc23)cc1OC | 102% | 84.3% | 82.5% | 85% | 40.2% | 64.2% | 84.8% | 86.6% | 65.3% | 87.3% | 64.8% | 97.2% | 62.1% | 81.9% | 80.6% | 82.6% | 65.8% | 74.3%
12 | NCC(=O)NS(=O)(=O)OC[C@H]1O[C@@H](n2cnc3c(N)ncnc32)[C@H](O)[C@@H]1O | -34.4% (active) | 44.1% | 1.03% (active) | 6.08% (active) | 11.8% | -58.8% (active) | 21.7% | 1.15% (active) | 9.93% (active) | 18% | -11.9% (active) | 0.292% (active) | -22.1% (active) | 6.28% (active) |  | 10% | 16.1% | 2.07% (active)
13 | O=c1c2ccccc2sc2c(N3CCCC3)nc3ccccc3c12 | 127% | 103% | 91.3% | 97% | 98.6% | 73% | 92.1% | 102% | 81.5% | 92.8% | 93.6% | 112% | 95.2% | 118% | 85.8% | 107% | 89.6% | 102%
14 | O=c1c2ccccc2sc2c(NCCCNCCO)nc3ccccc3c12 | -35.6% (active) | 55.6% | 44.8% | 28.9% | -7.87% (active) | 16.4% | -6.25% (active) | -20.4% (active) | -25.9% (active) | -14.8% (active) | 17.7% | 76.3% | 60.4% | 69.4% | 27% | 35.2% | 34% | 31.5%
15 | Nc1ncnc2c1c(-c1ccc(Oc3ccccc3)cc1)nn2C[C@H]1SSC[C@@H]1O | -46.5% (active) | 25.3% | 54.5% | 17.4% | 33.4% | 27.9% | -15.8% (active) | -51.2% (active) | -49.4% (active) | 46.2% | 79.4% | 82.1% | 47.2% | 1.91% (active) | 22% | -62.4% (active) | 68.3% | 76.5%
16 | CN(C)CCNc1nc2ccccc2c2c(=O)c3ccccc3sc12 | -11% (active) | 30.7% | 32.1% | 12.6% | 7.03% (active) | -2.07% (active) | 6.74% (active) | -4.55% (active) | -18.1% (active) | -8.02% (active) | 14.6% | 46% | 38.4% | 31.5% | 28.5% | 31.2% | 30.3% | 20.9%
17 | Cc1cn(-c2cc(C(=O)Nc3cccc(-n4ccc5c(NC(=O)c6ccccc6)nccc54)c3)cc(C(F)(F)F)c2)cn1 | 11.2% | 45.6% | 21.7% | 15.5% | 27.6% | 16.1% | -21.7% (active) | 12.4% | -24.9% (active) | -51.7% (active) | 4.81% (active) | 35.6% | 75.7% | 13.1% | 7.51% (active) | -67.7% (active) |  | 4.71% (active)
